Assay outcomes as filed in PubChem BioAssay.
Cy5 interf NS3h – Cy5 fluorescence quenchers or enhancers, artefact control for HCV NS3 helicase inhibitor project, biochemical, ChemBridge library, Cy5 readout | fluorescence interference ratio at 100 µM | 6% of 16,000 active | Cy5-dT15 DNA with NS3h, fluorescence interference; actives lie on both sides; signal over control mean, under 1 quenches;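 active = compound fluorescence over control fluorescence at most 0.8, a quencher, or at least a set upper limit, an enhancer; inactive = ratio between 0.8 and the set upper limit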
HCV NS3h FP – HCV NS3 helicase inhibitors, primary screen, biochemical, fluorescence polarization, ChemBridge library; Hepatitis C virus NS3 helicase; 1.6% of 16,000 active; inhibition, % at 100 µM; AID 687043, 2013; NS3h Cy5-dT15 DNA binding;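 active = inhibition above the average over every tested compound plus 3 SD, cut at about 40% in these data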
NS3h confirm – HCV NS3 helicase inhibitors, retest, confirmation, biochemical, fluorescence polarization, ChemBridge library | shares compounds with HCV NS3h FP | NS3h binding to Cy5-dT15 DNA | inhibition, % at 100 µM | 20% of 240 active;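 active = percent inhibition of 50% or more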
SSB-DNA FP CB – E. coli SSB-DNA binding inhibitors, counter-screen for HCV NS3 helicase inhibitor project, biochemical, fluorescence polarization, selected ChemBridge compounds; shares compounds with HCV NS3h FP; E. coli SSB binding Cy5-dT15; inhibition, % at 100 µM; 40% of 240 active;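 active = inhibition of at least 50%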;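 note: displacers lower Cy5 polarization so higher inhibition means more SSB displaced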
Target sequence (P0AGE0 whole entry, looked up): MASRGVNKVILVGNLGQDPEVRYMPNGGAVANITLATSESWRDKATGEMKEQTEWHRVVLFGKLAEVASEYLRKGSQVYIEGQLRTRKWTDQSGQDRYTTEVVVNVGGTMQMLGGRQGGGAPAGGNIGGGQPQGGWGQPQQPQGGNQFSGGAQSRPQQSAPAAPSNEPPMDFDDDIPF
Cy5 SSB interf – Cy5 fluorescence interference with SSB-bound oligo, artefact control for HCV NS3 helicase inhibitor project, biochemical, E. coli SSB, selected ChemBridge compounds; AID 720487, 2013; fluorescence interference ratio at 100 µM; shares compounds with HCV NS3h FP; 8% of 240 active; Cy5-dT15/E. coli SSB fluorescence interference; actives lie on both sides;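 active = fluorescence interference ratio at or above 1.2, signal boosting, or at or below 0.8, signal quenching; inactive = ratio between 0.8 and 1.2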;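 note: ratio of compound well signal to mean negative control signal so 1 means no effect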
Cy5 interf conf – Cy5-DNA-NS3h complex fluorescence interference, confirmation, artefact control for HCV NS3 helicase inhibitor project, biochemical, ChemBridge library. shares compounds with HCV NS3h FP. Cy5-dT15 DNA/NS3h fluorescence interference counterscreen. fluorescence interference ratio at 100 µM, hits read low. 44% of 240 active. AID 720489, 2013;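 active = fluorescence interference ratio at or below 0.8 quencher or at or above a set limitenhancer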;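 note: ratio of compound fluorescence to mean of negative controls so 1 means no interference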
An asterisk follows results filed as active. This is a sample that favours compounds with a hit; in the whole collection about 6.9% have one here.

SMILES	Cy5 interf NS3h	HCV NS3h FP	others
O=C(CCCN1C(=O)/C(=C\c2cccs2)SC1=S)Nc1nc2ccccc2s1	0.99	9
COc1ccc(/C=C2/C(C)=C(C#N)c3nc(N)c(C#N)c(C)c32)cc1Br	0.96	14
CC1=C(C#N)c2nc(N)c(C#N)c(C)c2/C1=C/c1ccc(-c2cccc(C(=O)O)c2)o1	1.1	121*	NS3h confirm=71*;SSB-DNA FP CB=152*;Cy5 SSB interf=0.86;Cy5 interf conf=0.99
CCOC(=O)C1=C(C)N=c2s/c(=C\c3ccc([N+](=O)[O-])o3)c(=O)n2C1c1ccccc1Cl (stereo not given)	0.71*	19
CCOC(=O)C(C)Oc1cccc2c1ccc1c(-c3ccccc3)cc(=O)oc12 (stereo not given)	1	12
O=C1NN(c2ccccc2)C(=O)/C1=C/c1ccc(Br)o1	1	94*	NS3h confirm=52*;SSB-DNA FP CB=107*;Cy5 SSB interf=0.88;Cy5 interf conf=0.79*
O=C(O)CCC(=O)Nc1ccc2nn(-c3ccccc3)nc2c1	1	3
CC(=O)Nc1ccc(NS(=O)(=O)c2cc(Cl)ccc2Cl)cc1	0.99	1
O=C(Nc1nc2ccccc2n1Cc1ccc(Cl)cc1)c1ccccc1	0.74*	23
CC1(C)CC(=O)C2=C(C1)OC1=C(C(=O)CC(C)(C)C1)C2c1cccc([N+](=O)[O-])c1	1	15
Cc1ccc(/C=N\N2C(=O)c3ccccc3C2=O)s1	1	6
COc1cc(OC)c(OC)cc1/C=N\N=C(\N)c1nonc1N	0.92	4
COc1ccc(C)cc1NC(=O)C(=O)NCc1ccc(C)cc1	1.1	-5
Cc1[nH]c2ccccc2c1/C=N\NC(=O)c1cccc([N+](=O)[O-])c1	0.63*	-2
O=C(NCCNc1ccc([N+](=O)[O-])cc1Cl)c1ccccc1Br	0.96	5
O=C(c1cccc(C#Cc2ccccc2)c1)N1CCN(C/C=C/c2ccccc2)CC1	0.97	17
O=C(O)CN1C(=O)/C(=C\c2cccc([N+](=O)[O-])c2O)SC1=S	1.1	44*	NS3h confirm=11;SSB-DNA FP CB=30;Cy5 SSB interf=0.89;Cy5 interf conf=0.73*
CC1CN(c2ccc([N+](=O)[O-])cc2)CCN1S(=O)(=O)c1ccccc1 (stereo not given)	0.98	18
COc1ccccc1NC(=O)c1sc(-c2ccccc2)nc1C	1.1	0
CC(=O)c1ccc(N2CCC(C)CC2)c(F)c1	1	10
COc1ccc(OC)c(N2C(=O)NC(=O)/C(=C/C=C/c3ccccc3)C2=O)c1	0.92	49*	NS3h confirm=21;SSB-DNA FP CB=32;Cy5 SSB interf=0.98;Cy5 interf conf=0.83
COc1cc(/C=C2/SC(=S)N(Cc3ccccc3)C2=O)ccc1OS(=O)(=O)c1ccccc1	1.1	3
COc1cc(/C=C2\SC(=S)N(C)C2=O)ccc1OC(=O)c1cccc(C)c1	1	14
CN(C)c1nc(-c2cccs2)cs1	1	-1
CC(Cc1ccccc1)NC(=O)CCC(=O)NC(C)Cc1ccccc1 (stereo not given)	1	4
SMILES	Cy5 interf NS3h	HCV NS3h FP	others
COc1cc(/C=C2/SC(=S)NC2=O)ccc1OCc1ccc(I)cc1	1.1	14
O=C1NC(=S)S/C1=C\c1ccc(-c2ccccc2C(=O)O)o1	0.87	62*	NS3h confirm=53*;SSB-DNA FP CB=110*;Cy5 SSB interf=0.79*;Cy5 interf conf=0.91
CCCC(C(=O)O)N1C(=O)/C(=C\c2ccc(-c3ccc([N+](=O)[O-])cc3)o2)SC1=S (stereo not given)	0.86	84*	NS3h confirm=8;SSB-DNA FP CB=54*;Cy5 SSB interf=0.82;Cy5 interf conf=0.71*
CC(O)CNC(=O)C(=O)Nc1ccc(N(C)C)cc1 (stereo not given)	0.98	3
CCOc1cccc(C(=O)Nc2nnc(-c3cccc(OCC)c3)s2)c1	1.1	-7
COC(=O)c1cnn2c(C(F)(F)F)cc(-c3ccccc3)nc12	1	10
COc1cccc(N2C(=O)C(=O)C(=C(O)c3ccccc3)C2c2ccc(Cl)cc2)c1 (stereo not given)	1	9
COc1ccccc1NC(=O)c1c(NC(C)=O)sc2c1CCCC2	1	16
Cc1ccc(C(=O)N2CCN(c3c(Cl)cccc3[N+](=O)[O-])CC2)cc1	0.88	10
O=C(NC(=S)Nc1nc(-c2ccccc2)cs1)c1ccc(Cl)cc1	1	8
CCOc1cc(C=C2C(=O)NC(=S)NC2=O)cc(Br)c1OCCOc1ccccc1C	0.95	13
Cc1ccc(N2C(=O)c3ccccc3NC2c2cccc(F)c2)cc1 (stereo not given)	1.1	30	NS3h confirm=10;SSB-DNA FP CB=8;Cy5 SSB interf=0.97;Cy5 interf conf=0.72*
O=C(O)Cc1c[nH]c2ccc(O)cc12	0.81	90*	NS3h confirm=78*;SSB-DNA FP CB=110*;Cy5 SSB interf=0.88;Cy5 interf conf=0.91
Cc1ccc(S(=O)(=O)N=Nc2c(O)[nH]c3ccc(Br)cc23)cc1C	0.98	-6
Cc1nc(=O)c(-c2ccccc2)c(C)n1-c1ccc(OCC(=O)O)cc1	1.1	-4
O=C1/C(=C/c2ccc(-c3ccc([N+](=O)[O-])cc3)o2)SC(=S)N1Cc1ccccc1	0.96	-6
O=C(CCN1C(=O)/C(=C/c2ccc(F)cc2)SC1=S)Nc1ncc(Cc2ccc(Cl)cc2)s1	0.94	46*	NS3h confirm=4;SSB-DNA FP CB=10;Cy5 SSB interf=0.96;Cy5 interf conf=1
O=C(O)CCC(=O)N1N=C(c2ccc(Br)cc2)CC1c1ccccc1 (stereo not given)	1	1
CCOc1cc(OCC)cc(C(=O)Nc2ccc([N+](=O)[O-])cc2)c1	0.99	5
O=C(NC(=S)Nc1ccc2oc(-c3cccc(Br)c3)nc2c1)c1ccco1	1.1	-4
CC(=O)C1=C(O)C(=O)N(CCN(C)C)C1c1ccc([N+](=O)[O-])cc1 (stereo not given)	0.91	8
COC(=O)c1cc(NC(=O)/C=C/c2ccc(OC)cc2)cc(C(=O)OC)c1	1	5
O=C(NC(=S)Nc1ccc(NC(=O)c2ccco2)cc1)c1ccco1	1	19
O=C(Nc1ccc(-c2nc3ncccc3o2)cc1)c1ccc(-c2cccc(Cl)c2)o1	1.2*	-44
CC(/C=C1\SC(=S)N(C(C(=O)O)c2ccccc2)C1=O)=C\c1ccccc1 (stereo not given)	0.94	24	NS3h confirm=4;SSB-DNA FP CB=5;Cy5 SSB interf=0.97;Cy5 interf conf=0.69*
Cc1ccccc1-n1c(O)c(C=C2C=CC=N2)c(=O)[nH]c1=S	0.75*	63*	NS3h confirm=58*;SSB-DNA FP CB=140*;Cy5 SSB interf=0.72*;Cy5 interf conf=0.74*
O=C(O)CCN1C(=O)/C(=C/c2cn(-c3ccccc3)nc2-c2ccc(Br)cc2)SC1=S	0.97	146*	NS3h confirm=35;SSB-DNA FP CB=25;Cy5 SSB interf=0.92;Cy5 interf conf=0.87
CN(C)c1ccc(/C=C2\C(=O)Oc3ccccc3C2=O)cc1	1.1	26
